Measurements: PubChem BioAssay AID2013 (Sanford-Burnham Center for Chemical Genomics, 2009)
Screen size: about 290,000 compounds; about 370 (0.13%) were called active.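 The calls were made as follows: active = spots per cell inhibited over 60%, with over 100 cells counted and total cytoplasm intensity under 500,000; inconclusive = wells with under 100 cells, flagged as likely toxic; inactive = the rest.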 What follows is part of a selection rich in actives, with near analogues and random picks from the rest. Measured potencies and affinities stand elsewhere.

Target: G-protein coupled receptor 55 (Homo sapiens) (UniProt Q9Y2T6)
Experiment: GPR55 antagonists blocking LPI-driven arrestin recruitment, primary screen, imaging, U2OS, beta-arrestin-GFP, LPI agonist (AID 2013);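 also: U2OS cells stably carrying GPR55 and arrestin-GFP stimulated by 5 µM LPI near EC80; imaged beta-arrestin-GFP aggregate spots per cell after agonist stimulation; plate controls were LPI-stimulated DMSO wells for no effect and DMSO wells without LPI for full effect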
Conditions: U2OS GPR55 beta-arrestin-GFP translocation imaging, LPI antagonism; at 10 µM; active compounds read high

Chain of G-protein coupled receptor 55 (Homo sapiens) (Q9Y2T6 whole entry, looked up): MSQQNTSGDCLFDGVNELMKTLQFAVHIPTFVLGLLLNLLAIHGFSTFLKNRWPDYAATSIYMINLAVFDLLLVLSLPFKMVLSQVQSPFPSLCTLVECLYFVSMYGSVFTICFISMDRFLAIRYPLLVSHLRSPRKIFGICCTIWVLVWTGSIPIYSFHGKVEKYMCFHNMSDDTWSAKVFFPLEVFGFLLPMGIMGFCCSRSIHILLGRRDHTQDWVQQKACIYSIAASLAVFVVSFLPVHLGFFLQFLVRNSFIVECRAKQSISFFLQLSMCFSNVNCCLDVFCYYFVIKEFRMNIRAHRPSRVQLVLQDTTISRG

Row | SMILES | inhibition
1 | CCCNC(=O)c1nnsc1Sc1ccc(Cl)cc1 | -10.7% (inactive)
2 | N[C@@H](Cc1ccc(O)c(I)c1)C(=O)O | 8.6% (inactive)
3 | CN1C(=O)[C@H]2[C@@H](/C=C/c3ccccc3)N3C(=O)CN(CC4CC4)C(=O)[C@@]3(C)[C@H]2C1=O | 7.6% (inactive)
4 | COCCN(CCOC)C(=S)Nc1ccccc1 | 12.7% (inactive)
5 | Fc1ccc(Nc2nc(NCc3ccco3)c3ccccc3n2)cc1 | 60.1% (inactive)
6 | CCOC(=O)c1sc(NC(=O)c2cc(-c3ccccc3C)nc3ccccc23)c(C#N)c1C | -36.6% (inactive)
7 | Cc1[nH]c2ccccc2c1C(=O)CSc1nc2ccccc2c(=O)n1CCCN1CCOCC1 | -7.3% (inactive)
8 | CCOC(=O)c1c(NC(=O)c2cccnc2)sc(C)c1C | -12.1% (inactive)
9 | O=C(/C=C/c1ccco1)NC(=S)Nc1ccccc1N1CCCC1 | 23% (inactive)
10 | CCOC(=O)C(C)(C)NS(=O)(=O)c1ccc(Cl)c([N+](=O)[O-])c1 | 6.3% (inactive)
11 | C#CCOCCOCCOCCNc1nc(N2CCN(C(=O)[C@H](CCC(=O)O)n3cc(C(N)CC(C)C)nn3)CC2)nc(N2CCN(C(=O)[C@H](Cc3ccc(O)cc3)n3cc(C(N)[C@H](C)CC)nn3)CC2)n1 (stereo partly drawn) | 13% (inactive)
12 | CN1C2CCC1/C(=C\c1ccccc1Cl)C(=O)/C2=C\c1ccccc1Cl | -4.7% (inactive)
13 | Cc1cccc(NC(=O)C2C3C=CC4(O3)C2C(=O)N(CCCN2CCCC2)C4C(=O)NC2CCCC(C)C2C)c1 (stereo not drawn) | -6.5% (inactive)
14 | O=C(CCCn1c(=S)[nH]c2ccc(Br)cc2c1=O)N1CCN(c2ccccn2)CC1 | 60.6% (active)
15 | CC(C)(C)c1ccc(CN2C(=O)CSC2=O)cc1 | -2.7% (inactive)
16 | Cc1ccc(-c2nn(-c3ccccc3)c3[nH]c(=O)c(CNCc4ccccc4)cc23)cc1 | 11.1% (inactive)
17 | Cc1nn(C(C)(C)C)c(OC(=O)c2ccco2)c1Sc1ccccc1 | 7% (inactive)
18 | COc1ccc(CS(=O)(=O)/C(Cl)=C(/Cl)C(=O)Nc2ccc(OC)nc2)cc1 | 2% (inactive)
19 | CCc1ccccc1N(C)C(=O)CCc1nc(-c2ccc(C)cc2)no1 | -8.4% (inactive)
20 | CCN1CCCC1CN(Cc1cc2ccc(C)cc2[nH]c1=O)C(=S)Nc1ccc(F)cc1 (stereo not drawn) | 23.5% (inactive)
21 | Cc1ccc(-n2c(C)csc2=N)cc1 | 6.4% (inactive)
22 | O=C(Nc1ccccc1O)c1ccc2c(c1)C(=O)N(Cc1ccco1)C2=O | 1.9% (inactive)
23 | Cc1cccc2c1c(N=NC(N)=S)c(O)n2C1OC(CO)C(O)C(O)C1O (stereo not drawn) | -13.4% (inactive)
24 | CCc1noc(C)c1C(=O)N1CC(C)OC(C)C1 (stereo not drawn) | 22% (inactive)
25 | Cc1[nH]c(C)c(S(=O)(=O)N2CCCCC2)c1C(=O)N1CCCCC1 | 29.6% (inactive)
26 | FC(F)(F)c1cccc(Cc2noc(CN3CCC(c4ccncc4)CC3)n2)c1 | 5.1% (inactive)
27 | Cc1csc(NC(=O)CCC(=O)N(CC(=O)NC2CCCCC2)c2ccccc2)n1 | 7.7% (inactive)
28 | CCOC(=O)CC1C(=O)NCCN1c1nc2ccc(C)cn2c(=O)c1/C=C1\SC(=S)N(C(C)CC)C1=O (stereo not drawn) | 70.2% (active)
